# Reference: PubChem BioAssay
# “And” between values parts separate entries of the source, which are not always exact repeats. Equal entries are not always repeated. The source made the active and inactive calls.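 How the source made its calls, unless noted: active means normalized viability below 100% at a tested concentration; inactive means the rest.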
# How the values were obtained:
# [1] = viability loss with induced miR-34 in A549 – imaging, A549 dox-inducible miR-34, nuclei and caspase counts, primary screen (AID 1347080;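 active means compounds whose cell count with miR-34 switched on is under 0.7 times the count with it off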); conditions: A549 miR-34 inducible, Hoechst nuclei count, 48 h
# [2] = MELAS cybrid and Rieske KO viability enhancers – cell-based, MELAS cybrids, Rieske KO mouse fibroblasts, CellTiter-Glo, primary screen (AID 1508586;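 active means mean z-score across replicates of 1.96 or higher in either the MELAS or the Rieske mutant cell line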;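 further: z relative to plate mean and SD of compound and empty wells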); conditions: low glucose
# [3] = drug combination growth inhibition, ovarian cancer – cell-based, oncology-focused library, rucaparib conditional, profiling panel (AID 1508598); conditions: patient-derived ovarian cancer cells, CellTiter-Glo viability, 144 h, stronger effect = lower value
# [4] = growth inhibition, single agent or in combination, cell-based, chromothripsis tumors, cisplatin or BGB combos (AID 1671449; in the data active means inhibition above about 80%;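 further: cells exposed for 96 hours; 0% = vehicle DMSO and 100% = killing by high DMSO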); conditions: LFS_MB_P medulloblastoma cells
# [5] = growth inhibition, single agent and combos, cell-based, chromothripsis tumors, cisplatin or BGB combos (AID 1671450; in the data active means inhibition above about 80%;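 further: cells exposed to compound for four days; 0% = vehicle DMSO and 100% = cell killing by high DMSO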); conditions: HDN33 neuroblastoma cells, stronger effect = higher value
# [6] = growth inhibition, single agents and combos, ICB984, cell-based, cisplatin or BGB combos, synergistic combos for chromothripsis tumors (AID 1671451; call rule not given here;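 further: cells exposed for 96 hours before readout; 0% = vehicle DMSO and 100% = killing by high DMSO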); conditions: ICB984 medulloblastoma cells, drug combinations, stronger effect = higher value
# [7] = growth inhibition, single agents and combos, LFS_MB_1R, cell-based, cisplatin or BGB combos, synergistic combos for chromothripsis tumors (AID 1671452; in the data active means inhibition above about 80%;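 further: cells exposed for 96 hours before readout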); conditions: LFS_MB_1R medulloblastoma cells, stronger effect = higher value
# [8] = growth inhibition, single agents and combos, HTB85, cell-based, BGB or cisplatin IC20 combos, synergistic combos for chromothripsis tumors (AID 1671453; in the data active means inhibition above about 80%;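 further: cells exposed for 96 hours before readout; 0% = vehicle DMSO and 100% = high DMSO killing control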); conditions: HTB85 osteosarcoma cells, drug combinations, stronger effect = higher value
# [9] = growth inhibition, single agents and combos, CRL2098, cell-based, BGB or cisplatin IC20 combos, synergistic combos for chromothripsis tumors (AID 1671454; in the data active means inhibition above about 80%;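 further: cells exposed for 96 h before readout; 0% = vehicle DMSO and 100% = killing by high DMSO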); conditions: CRL2098 osteosarcoma cells, drug combinations, stronger effect = higher value
# [10] = growth inhibition, single agents and combos, HD-MB03, cell-based, BGB or cisplatin IC20 combos, synergistic combos for chromothripsis tumors (AID 1671455; in the data active means inhibition above about 83%;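 further: 0% = vehicle DMSO and 100% = high DMSO as cytotoxic control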); conditions: HD-MB03 medulloblastoma cells, stronger effect = higher value
# [11] = growth inhibition, single agents and combos, UWB1.289, cell-based, BGB or cisplatin combos, synergistic combos for chromothripsis tumors (AID 1671456; in the data active means inhibition above about 80%;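 further: cells exposed to compound for four days; 0% = vehicle DMSO and 100% = killing by high DMSO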); conditions: UWB1.289 ovarian carcinoma cells, stronger effect = higher value
# [12] = growth inhibition, single agents and combos, LFS_MB_2R, cell-based, cisplatin combos, synergistic combos for chromothripsis tumors (AID 1671457; in the data active means inhibition above about 80%;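 further: cells exposed to compound for four days before readout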); conditions: LFS_MB_2R medulloblastoma cells, stronger effect = higher value
# [13] = growth inhibition, MDA-MB-436, cell-based, BGB or cisplatin combos, synergistic combos for chromothripsis tumors (AID 1671458; call rule not given here;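 further: cells exposed for 96 hours; 0% = vehicle DMSO and 100% = killing by high DMSO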); conditions: MDA-MB-436 breast carcinoma growth inhibition, drug combinations, stronger effect = higher value
# [14] = UWB1.289_BRCA1 ovarian cancer growth, cell-based, BGB or cisplatin combinations (AID 1671459; in the data active means inhibition above about 80%); conditions: UWB1.289 BRCA1 ovarian carcinoma, drug combinations, stronger effect = higher value
# [15] = BT084 cell growth, single and combined drugs, ICGC_MB145, cisplatin and BGB IC40 combos (AID 1671461; in the data active means inhibition above about 80%;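 further: cells exposed to drugs for 96 hours; 0% = vehicle DMSO and 100% = high DMSO full killing control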); conditions: BT084 medulloblastoma cells, drug combinations, at 0.5 µM, stronger effect = higher value
# [16] = measured here: combination with BGB IC40, at 0.05 µM
# [17] = measured here: combination with cisplatin, at 0.5 µM
# [18] = measured here: combination with cisplatin, at 5 µM
smiles,measurement,setting,value
C[C@@]1(c2nc3c(C(N)=O)cccc3[nH]2)CCCN1,fold change,"[1]; stronger effect = lower value, cell number ratio, induced over uninduced",0.941 (inactive)
same,fold change,[1]; measured here: relative caspase fold change +Dox/-Dox,1.01
same,cell count,"[1]; measured here: total cells with miR-34 induction, stronger effect = lower value",6840
same,cell count,[1]; measured here: total cells without miR-34 induction,7270
same,z-score,"[2]; MELAS cybrid survival, CellTiter-Glo 48 h, stronger effect = higher value",-0.268 (inactive)
same,z-score,"[2]; Rieske KO mouse fibroblast survival, CellTiter-Glo 72 h",0.497
same,viability,"[3]; at 0.000305 µM, OCI-C5x cells, with rucaparib 10 µM, 100% = cells with rucaparib alone",125% (inactive)
same,viability,"[3]; at 0.000305 µM, OCI-C5x cells, without rucaparib",110% (inactive)
same,viability,"[3]; at 0.000305 µM, OCI-P5x cells, with rucaparib 20 µM, 100% = cells with rucaparib alone",108% (inactive)
same,viability,"[3]; at 0.000305 µM, OCI-P5x cells, without rucaparib",83.4% (active)
same,viability,"[3]; at 0.00122 µM, OCI-C5x cells, with rucaparib 10 µM, 100% = cells with rucaparib alone",114% (inactive)
same,viability,"[3]; at 0.00122 µM, OCI-C5x cells, without rucaparib",114% (inactive)
same,viability,"[3]; at 0.00122 µM, OCI-P5x cells, with rucaparib 20 µM, 100% = cells with rucaparib alone",97.2% (active)
same,viability,"[3]; at 0.00122 µM, OCI-P5x cells, without rucaparib",101% (inactive)
same,viability,"[3]; at 0.00488 µM, OCI-C5x cells, with rucaparib 10 µM, 100% = cells with rucaparib alone",122% (inactive)
same,viability,"[3]; at 0.00488 µM, OCI-C5x cells, without rucaparib",109% (inactive)
same,viability,"[3]; at 0.00488 µM, OCI-P5x cells, with rucaparib 20 µM, 100% = cells with rucaparib alone",106% (inactive)
same,viability,"[3]; at 0.00488 µM, OCI-P5x cells, without rucaparib",102% (inactive)
same,viability,"[3]; at 0.0195 µM, OCI-C5x cells, with rucaparib 10 µM, 100% = cells with rucaparib alone",121% (inactive)
same,viability,"[3]; at 0.0195 µM, OCI-C5x cells, without rucaparib",106% (inactive)
same,viability,"[3]; at 0.0195 µM, OCI-P5x cells, with rucaparib 20 µM, 100% = cells with rucaparib alone",98.2% (active)
same,viability,"[3]; at 0.0195 µM, OCI-P5x cells, without rucaparib",95.2% (active)
same,viability,"[3]; at 0.0781 µM, OCI-C5x cells, with rucaparib 10 µM, 100% = cells with rucaparib alone",120% (inactive)
same,viability,"[3]; at 0.0781 µM, OCI-C5x cells, without rucaparib",104% (inactive)
same,viability,"[3]; at 0.0781 µM, OCI-P5x cells, with rucaparib 20 µM, 100% = cells with rucaparib alone",91.6% (active)
same,viability,"[3]; at 0.0781 µM, OCI-P5x cells, without rucaparib",102% (inactive)
same,viability,"[3]; at 0.313 µM, OCI-C5x cells, with rucaparib 10 µM, 100% = cells with rucaparib alone",132% (inactive)
same,viability,"[3]; at 0.313 µM, OCI-C5x cells, without rucaparib",102% (inactive)
same,viability,"[3]; at 0.313 µM, OCI-P5x cells, with rucaparib 20 µM, 100% = cells with rucaparib alone",98.3% (active)
same,viability,"[3]; at 0.313 µM, OCI-P5x cells, without rucaparib",91% (active)
same,viability,"[3]; at 1.25 µM, OCI-C5x cells, with rucaparib 10 µM, 100% = cells with rucaparib alone",111% (inactive)
same,viability,"[3]; at 1.25 µM, OCI-C5x cells, without rucaparib",108% (inactive)
same,viability,"[3]; at 1.25 µM, OCI-P5x cells, with rucaparib 20 µM, 100% = cells with rucaparib alone",90% (active)
same,viability,"[3]; at 1.25 µM, OCI-P5x cells, without rucaparib",87.4% (active)
same,viability,"[3]; at 5 µM, OCI-C5x cells, with rucaparib 10 µM, 100% = cells with rucaparib alone",123% (inactive)
same,viability,"[3]; at 5 µM, OCI-C5x cells, without rucaparib",108% (inactive)
same,viability,"[3]; at 5 µM, OCI-P5x cells, with rucaparib 20 µM, 100% = cells with rucaparib alone",80.7% (active)
same,viability,"[3]; at 5 µM, OCI-P5x cells, without rucaparib",91.4% (active)
same,inhibition,"[4]; at 0.5 µM, stronger effect = higher value",-30.4% (inactive) and -7.42% (inactive)
same,inhibition,"[4]; measured here: combination with BGB IC20, at 0.005 µM",18.7% and -30.5%
same,inhibition,"[4]; measured here: combination with BGB IC40, at 0.005 µM",-17.7% and -33.9%
same,inhibition,[4]; [16],4.58% and -46.4%
same,inhibition,"[4]; measured here: combination with cisplatin, at 0.5 µM, stronger effect = higher value",-30.4% and -24.5%
same,inhibition,"[4]; measured here: combination with cisplatin, at 5 µM, stronger effect = higher value",-24.1% and -57.4%
same,inhibition,"[5]; BGB combo, at 5 µM",-38.7% and -21.7%
same,inhibition,[5]; at 0.5 µM,-18.6% (inactive) and -27.5% (inactive)
same,inhibition,"[5]; cisplatin combo, at 5 µM",-25% and 2.08%
same,inhibition,"[5]; measured here: with BGB IC20 combination, at 0.5 µM",-20.1% and -23.6%
same,inhibition,"[5]; measured here: with cisplatin IC20 combination, at 0.5 µM",-10.4% and -15.2%
same,inhibition,"[5]; single agent, at 5 µM",-35.1% and -10.6%
same,inhibition,"[6]; BGB IC20 combo, at 0.005 µM",-43.5% and -1.75%
same,inhibition,"[6]; BGB IC40 combo, at 0.005 µM",-45.8% and -18.7%
same,inhibition,"[6]; BGB IC40 combo, at 0.05 µM",-19.5% and -39.6%
same,inhibition,[6]; at 0.5 µM,-17.4% (inactive) and -39% (inactive)
same,inhibition,"[6]; cisplatin combo, at 0.05 µM",-25.6% and -44.6%
same,inhibition,"[6]; cisplatin combo, at 0.5 µM",-23.4% and -27.8%
same,inhibition,"[6]; cisplatin combo, at 5 µM",-25.3% and -24.6%
same,inhibition,"[6]; measured here: 5 uM single agent, at 5 µM",-15.1% and -18.4%
same,inhibition,[7]; at 0.5 µM,-10.8% (inactive) and -21.8% (inactive)
same,inhibition,[7]; [16],5.8% and -13.2%
same,inhibition,[7]; [17],-30.9% and -32.1%
same,inhibition,[7]; [18],-34.7% and -78.6%
same,inhibition,[8]; at 0.5 µM,-28.2% (inactive) and -8.28% (inactive)
same,inhibition,"[8]; measured here: with BGB IC20, at 0.5 µM",-26.4% and -15.6%
same,inhibition,"[8]; measured here: with BGB IC20, at 5 µM",-37.2% and -23.1%
same,inhibition,"[8]; measured here: with cisplatin IC20, at 0.5 µM",-25.2% and -2.08%
same,inhibition,"[8]; measured here: with cisplatin IC20, at 5 µM",-5% and -37.1%
same,inhibition,"[8]; single agent, at 5 µM",-8.07% and -11.2%
same,inhibition,[9]; at 0.5 µM,-55.3% (inactive) and -67.8% (inactive)
same,inhibition,"[9]; measured here: combination with BGB at IC20, at 0.5 µM",-51.9% and -45%
same,inhibition,"[9]; measured here: combination with cisplatin at IC20, at 0.5 µM",-90.3% and -100%
same,inhibition,[10]; at 0.5 µM,-10.9% (inactive) and -9.85% (inactive)
same,inhibition,"[10]; measured here: combo with BGB at IC20, at 0.5 µM",-9.31% and -21.4%
same,inhibition,"[10]; measured here: combo with cisplatin at IC20, at 0.5 µM",-20.2% and -6.83%
same,inhibition,[11]; at 0.5 µM,-10.2% (inactive) and 3.78% (inactive)
same,inhibition,"[11]; measured here: inhibition with BGB combination, at 0.05 µM",-8.84% and -23.2%
same,inhibition,"[11]; measured here: inhibition with cisplatin combination, at 0.05 µM",-15.9% and -9.39%
same,inhibition,[12]; at 0.5 µM,-15.2% (inactive) and -24.4% (inactive)
same,inhibition,[12]; [17],-24.8% and -30.4%
same,inhibition,[12]; [18],-13.3% and -26.2%
same,inhibition,[13]; at 0.5 µM,4.59% (inactive) and -23.4% (inactive)
same,inhibition,"[13]; measured here: BGB combination, at 0.5 µM",-1.87% and -40.7%
same,inhibition,"[13]; measured here: BGB combination, at 5 µM",2.42% and -13.4%
same,inhibition,"[13]; measured here: cisplatin combination, at 0.5 µM",-2.04% and -27.9%
same,inhibition,"[13]; measured here: cisplatin combination, at 5 µM",-0.972% and -36.3%
same,inhibition,"[14]; BGB combination, concentration series, at 5 µM",-24.7% and -7.53%
same,inhibition,[14]; at 0.5 µM,-10.7% (inactive) and -7.52% (inactive)
same,inhibition,"[14]; cisplatin combination, concentration series, at 5 µM",-27.7% and -31.9%
same,inhibition,[15],-3.53% (inactive) and 6.53% (inactive)
same,inhibition,[15]; cisplatin combination,-17.4% and -25.6%
